The source of these data is PubChem BioAssay (NCATS).

Records with an inconclusive call do not appear. Unmarked numbers belong to inactive results. The source made the active and inactive calls. Calls follow the shape of the dose curve; as a rule, active = well fitted activation curve with a large enough effect; inconclusive = small, poorly fitted or top-dose-only effect; inactive = no such curve, though single readings can be large or run the other way.
Potency is read from the fitted curve at half-maximal effect.

Chain of Cellular tumor antigen p53 (Homo sapiens) (P04637 whole entry, looked up): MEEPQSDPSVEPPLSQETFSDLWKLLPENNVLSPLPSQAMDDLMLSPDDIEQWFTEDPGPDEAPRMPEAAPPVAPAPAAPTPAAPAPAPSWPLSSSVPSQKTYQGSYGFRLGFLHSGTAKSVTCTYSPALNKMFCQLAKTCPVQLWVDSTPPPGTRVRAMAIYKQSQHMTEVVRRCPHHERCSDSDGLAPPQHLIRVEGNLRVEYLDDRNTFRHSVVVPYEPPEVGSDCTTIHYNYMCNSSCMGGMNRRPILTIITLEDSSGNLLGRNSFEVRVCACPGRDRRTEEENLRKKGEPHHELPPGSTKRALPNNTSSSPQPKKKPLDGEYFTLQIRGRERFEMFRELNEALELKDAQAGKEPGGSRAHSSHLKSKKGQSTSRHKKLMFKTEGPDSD

For this test, the target named is Cellular tumor antigen p53 (Homo sapiens) (UniProt P04637). Briefly: Primary qHTS for small molecule compounds that upregulate eGFP-tagged delta133p53alpha (in N-terminal) cells. (AID 2060322). Also: nearly all actives have a fitted effect of over 75% in size.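 As to activation: cells pre-induced with doxycycline then dosed without doxycycline; series mostly up to about 56 µM; 0% = DMSO vehicle and 100% = reference activator.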 Conditions: NCI-H358 eGFP-delta133p53alpha fluorescence, 24 h; activation: hits give high values. An outline of the steps:
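NCI-H358 cells pre-induced 24 h with 10 ng/ml doxycycline for eGFP-delta133p53alpha, plated dox-free and exposed 24 h at 37C to titrated compounds. Fixed, Hoechst-stained; gated GFP peak intensity by laser scanning cytometry, normalized to DMSO (0%) and 57.5 uM 5-azacytidine (100%).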
A general note: qHTS replaces the single test concentration by a dilution series.
As for `COc1cc2c3cc1Oc1cc(ccc1O)C[C@@H]1c4c(cc(OC)c(O)c4Oc4ccc(cc4)C[C@@H]3N(C)CC2)CC[N+]1(C)C`, the activation is 19.8%.

Regarding `COc1cc(OC)nc(O[C@H](C(=O)O)C(OC)(c2ccccc2)c2ccccc2)n1`, the activation was -22%.

For `CC(C)(O)[C@H]1CC[C@@](C)([C@H]2[C@@H](O)C[C@@]3(C)[C@@H]4C[C@H](O[C@@H]5O[C@H](CO)[C@@H](O)[C@H](O)[C@@H]5O)[C@H]5C(C)(C)[C@@H](O[C@@H]6OC[C@@H](O)[C@H](O)[C@@H]6O)CC[C@@]56C[C@@]46CC[C@]23C)O1`, the activation is 10.3%.

For `CC(=O)O[C@H]1CC[C@@]2(C)C(=CC[C@@H]3[C@@H]2CC[C@]2(C)C(C(C)=O)=CC[C@@H]32)C1`, the activation is 4.18%.

As for `CCCCC/C(C=O)=C\c1ccccc1`, the activation is 19.8%.

As for `OC[C@H]1O[C@@H](Oc2cc(O)cc(C=Cc3ccc(O)cc3)c2)[C@H](O)[C@@H](O)[C@H]1O`, the activation is 9.98%.

For `Cc1cc(NS(=O)(=O)c2ccc(N)cc2)nc(C)n1`, the activation was -13.4%.

Regarding `CCCCOc1ccc(OCCCN2CCOCC2)cc1`, the activation was 22.6%.

For the molecule `CCOC(=O)c1c(N)sc2c1CCN(Cc1ccccc1)C2`, the Potency was 15.5 µM (active).

For the molecule `OC(CCN1CCCC1)(c1ccccc1)C1CCCCC1` (stereo not given), the activation is 20.1%.

In the case of `CC(C)(C)CC(=O)OCC(=O)[C@@]1(O)CC[C@H]2[C@@H]3CCC4=CC(=O)C=C[C@]4(C)[C@H]3[C@@H](O)C[C@@]21C`, the activation was -9.21%.

Turning to `CC(C)C(C)(C)C(C)(C)C(C)(C)S`, the activation is 5.08%.

With `CC(=O)c1cc2ccccc2s1`, the activation was 6.21%.

Consider `O=C(O)CN1C(=O)c2cccc3cccc(c23)C1=O`, for which the activation is -6.69%.

Turning to `CC1CCc2c(N3CCC(O)CC3)c(F)cc3c(=O)c(C(=O)O)cn1c23` (stereo not given), the activation was 5.02%.

For the molecule `Cc1cc2nc3c(=O)[nH]c(=O)nc-3n(C[C@H](O)[C@H](O)[C@H](O)CO)c2cc1C`, the activation is -36.8%.

With `CCCCCCCC(=O)[O-].CCCCCCCC(=O)[O-].[Zn+2]`, the activation was 14.1%.

On to `CN(C)C(=O)Nc1ccc(Cl)c(Cl)c1`, for which the activation is 13.4%.

`Cc1cccc(C)c1NC(=O)c1ccccc1C(=O)O`: the activation was 28.5%.

As to `Cc1ccccc1C(C(=O)NC1CCCC1)N(C(=O)Cn1cnc2ccccc21)c1cccc(F)c1` (stereo not given), the activation was -4.95%.

Regarding `CC(=O)CC/C=C(\C)CC/C=C(\C)CC/C=C(\C)CCC=C(C)C`, the activation is -15.3%.

Take `Oc1ccc(C(O)CNCCCCCCNCC(O)c2ccc(O)c(O)c2)cc1O` (stereo not given): the activation was 2.82%.

As for `COCCCCC(=NOCCN)c1ccc(C(F)(F)F)cc1`, the activation is 8.31%.

In the case of `CCN(C(=O)CO)[C@H]1CN(C(=Nc2cccc(OC(F)F)c2)NC#N)N=C1c1ccc(Cl)c(Cl)c1`, the activation is 19%.

Turning to `CC(C)[C@@H]1CC[C@@H](C)CC1=O`, the activation was 16.4%.

Take `O=C(O)Cc1ccc2c(c1)C(=O)c1ccccc1CO2`: the activation is 7.34%.

With `CO[C@@H]1[C@@H](O[C@@H]2O[C@H](C)[C@@H](O[C@H]3C[C@@](C)(O)[C@@H](O)[C@H](C)O3)[C@H](N(C)C)[C@H]2O)[C@@H](CC=O)C[C@@H](C)[C@@H](O[C@@H]2CC[C@H](N(C)C)[C@@H](C)O2)/C=C/C=C/C[C@@H](C)OC(=O)C[C@H]1OC(C)=O`, the activation was -19.8%.

Turning to `NS(=O)(=O)c1cc(C(=O)O)cc(N2CCCC2)c1Oc1ccccc1`, the activation was -9.6%.

`NC(=O)NS(=O)(=O)c1ccc(Cl)cc1`: the activation was 1.69%.

In the case of `CCOc1ncc(F)c(=O)[nH]1`, the activation is 3.95%.

In the case of `CC(=O)OCC(=O)[C@@]1(O)CCC2C3CCC4=CC(=O)CC[C@]4(C)C3[C@@H](O)C[C@@]21C` (stereo not given in full), the activation was 25.1%.

In the case of `Cc1c(NC(C)C)c(=O)n(-c2ccccc2)n1C`, the activation was 11.7%.

For the molecule `Cn1c([N+](=O)[O-])cnc1COC(N)=O`, the activation was -9.6%.

With `CC(C)CN(C[C@@H](O)[C@H](Cc1ccccc1)NC(=O)O[C@H]1CO[C@H]2OCC[C@H]21)S(=O)(=O)c1ccc(N)cc1`, the activation was 22.9%.

For the molecule `CN1CCN(CCC(=O)N2c3ccccc3Sc3ccc(C(F)(F)F)cc32)CC1`, the activation was 18.6%.

In the case of `CC(=O)O[C@]1(C(C)=O)CC[C@H]2[C@@H]3C=C(C)C4=CC(=O)CC[C@]4(C)[C@@H]3CC[C@@]21C`, the activation is -16.9%.

In the case of `NCCCC[C@H](N[C@@H](CCc1ccccc1)C(=O)O)C(=O)N1CCC[C@H]1C(=O)O`, the activation was -3.95%.

Take `COc1ccc2c3c1OC1C[C@@H](O)C=C[C@@]31CCN(C)C2` (stereo not given in full): the activation is 8.8%.

`C[C@@H](CN(C)C)CN1c2ccccc2Sc2ccccc21`: the activation was -15.1%.

Take `CCCN1CCCC[C@H]1C(=O)Nc1c(C)cccc1C`: the activation was 9.6%.
